Measurements as given in PubChem BioAssay (NCATS).
Inconclusive results are not listed. A call without a number means that no potency is given here. Active and inactive are the calls of the source. The call rests on the fitted dose curve; in most records, active means well fitted inhibition curve with a large enough effect; inconclusive means small, poorly fitted or top-dose-only effect; inactive means flat fitted curve, though single readings scatter.

Molecular target: Calcium and integrin-binding protein 1 (Homo sapiens) (UniProt Q99828)
Assay: Primary qHTS for Identification of Calcium Integrin Binding Protein 1 (CIB1) Competitor (AID 1508620); further: top concentration of the series differs between compounds
Details: CIB1-GST / FITC-alphaIIb peptide fluorescence polarization; series mostly up to 114 µM
Outline: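 Fluorescence polarization competition: GST-tagged CIB1 (1 uM final) preincubated with compound 15 min at room temperature, then FITC-labelled alphaIIb peptide (100 nM final) added. After 15 min at room temperature, polarization read at Ex 480/Em 540.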

Calcium and integrin-binding protein 1 (Homo sapiens), sequence (Q99828 whole entry, looked up): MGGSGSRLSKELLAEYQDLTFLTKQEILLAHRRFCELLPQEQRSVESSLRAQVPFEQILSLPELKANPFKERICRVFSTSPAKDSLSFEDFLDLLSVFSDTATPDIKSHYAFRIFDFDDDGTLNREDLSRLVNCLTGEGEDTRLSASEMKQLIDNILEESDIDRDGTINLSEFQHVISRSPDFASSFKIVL

SMILES | Potency
O=C1CCc2cc([S+](=O)([O-])Nc3ccc(N[S+](=O)([O-])c4ccc5c(c4)CCC(=O)N5)cc3)ccc2N1 | inactive
O=C(NCc1nnc(-c2cc3ccccc3[nH]2)o1)c1ccccc1 | inactive
COc1cccc(CNc2ccc(S(=O)(=O)Nc3cccc4ccncc34)cc2)c1O | inactive
Nc1nc(NCc2ccc(-c3ccnc(C(F)(F)F)c3)cc2)c2ccccc2n1 | inactive
O=S(=O)(Nc1nccs1)c1ccc(NCc2cc(F)ccc2O)cc1 | inactive
Cc1sc(NC(=O)Cc2ccc3c(c2)OCO3)nc1-c1ccc2c(c1)CCN2C | inactive
NC(=O)c1ccc(C[C@H](C(=O)O)N2C(=O)c3ccc(C(=O)O)cc3C2=O)cc1 | inactive
Cc1cc2c(s1)c1cnn(Cc3ccccc3Br)c(=O)c1n2C | inactive
O=C1Cc2cc(S(=O)(=O)N3CCN(c4ccc(C(F)(F)F)cc4)CC3)ccc2N1 | inactive
Cc1ccc(-c2nn(CC(=O)N(C)C(C)c3ccco3)c(=O)cc2C)cc1 (centres undefined) | inactive
CC1=C(C(=O)NC2CCCCC2)C(c2ccccc2Br)N=C(Nc2nc3ccccc3o2)N1 (centres undefined) | inactive
Cc1c(C(=O)O)[nH]c2c1C(=O)CC(c1ccco1)C2 (centres undefined) | inactive
COc1ccc(S(=O)(=O)NC2CCN(C#N)CC2)cc1 | inactive
O=S(=O)(c1ccc2c(c1)OCCO2)C1CCN(S(=O)(=O)c2c(F)cccc2F)CC1 | inactive
O=C1CCc2cc(S(=O)(=O)Nc3ccc4c(c3)OCCO4)ccc2N1 | inactive
Cc1cc(C)n2ncc(C(=O)Nc3cccc(C(F)(F)F)c3)c2n1 | inactive
NCCCCNc1ncnc2ccc(-c3ccc4c(c3)OCO4)cc12 | inactive
O=[S+]([O-])(c1ccc(-c2ccccc2)cc1)N1CCN([S+](=O)([O-])c2ccc3c(c2)OCCO3)CC1 | inactive
N#CN1CCC(NC(=O)c2cccc(F)c2)CC1 | inactive
N#Cc1nc(-c2cccc3ccccc23)oc1NCC#CCOC(=O)c1cccs1 | inactive

SMILES | Potency
COC(=O)c1ccccc1S(=O)(=O)Nc1cc(=O)c2ccccc2[nH]1 | inactive
Cn1nnnc1Sc1ncnc2scc(Br)c12 | inactive
COc1cccc(C2c3c(ncn(-c4ccc(C#N)cc4)c3=N)Oc3ccc4ccccc4c32)c1 (centres undefined) | inactive
Cn1cc2ccc(-c3ccc4ncnc(NCc5cccs5)c4c3)cc2n1 | inactive
C/C=C\C1=CCCC1Nc1ncnc2ccc(-c3c(C)noc3C)cc12 (centres undefined) | inactive
CCC(=O)NC(C)c1cc(Cl)c2cccnc2c1O (centres undefined) | inactive
c1coc(-c2ccc3ncnc(NCc4cccs4)c3c2)c1 | inactive
CCOC(=O)c1ccoc1-c1ccc2ncnc(NCc3ccc(C)o3)c2c1 | inactive
COc1cccc(CNc2ccc(S(=O)(=O)Nc3cc(C)on3)cc2)c1O | inactive
Cc1cc(C)nc(NC(=S)N2CCN(c3cnccn3)CC2)c1 | inactive
O=C(CNC(=O)c1ccc(Cl)c(C(F)(F)F)c1)OC(C(=O)Nc1cc(C(F)(F)F)ccc1Cl)c1ccccc1 (centres undefined) | inactive
CC(C)(C)c1ccc(NC(=O)c2cccs2)cn1 | inactive
O=C(Nc1nnc(-c2ccncc2)s1)Nc1cc(C(F)(F)F)ccc1F | inactive
CC(C)(C)OC(=O)N1CCN(c2ccc(NCc3ccc(-c4ccc(C#N)cc4)o3)cn2)CC1 | inactive
CC(=O)Nc1sc2c(c1-c1nc3ccccc3s1)CNCC2 | inactive
COc1ccc(C2Nc3ccccc3C(=O)N2Cc2cccc(Cl)c2)cc1COc1ccc(NC(C)=O)cc1 (centres undefined) | inactive
O=C1CCCC2=C1C(c1ccccc1C(F)(F)F)N=C(Nc1nc3ccccc3o1)N2 (centres undefined) | inactive
CC(=O)Nc1sc2c(c1-c1ccc3nonc3c1)CCNC2 | inactive
COc1cnccc1-c1nc(Nc2ccc(F)c(F)c2)c2ccccc2n1 | inactive
